ClpP mod – qHTS Assay for Activators of ClpP | 340,000 compounds, 1.9% hits | purified B. subtilis ClpP, FRET peptide cleavage, 20 min | Potency, µM (highest dose often 57.5 µM) | AID 651965, 2013 | ATP-dependent Clp protease proteolytic subunit (Bacillus subtilis (strain 168)), P80244; active = well fitted falling curve with a large enough effect; inconclusive = small, poorly fitted or top-dose-only effect; inactive = no such curve, though single readings can be large or run the other way; note: the source files actives as falling curves though it sought activators and does not explain the sign; nearly all actives have a fitted effect of over 65% in size
Target sequence (P80244 whole entry, looked up): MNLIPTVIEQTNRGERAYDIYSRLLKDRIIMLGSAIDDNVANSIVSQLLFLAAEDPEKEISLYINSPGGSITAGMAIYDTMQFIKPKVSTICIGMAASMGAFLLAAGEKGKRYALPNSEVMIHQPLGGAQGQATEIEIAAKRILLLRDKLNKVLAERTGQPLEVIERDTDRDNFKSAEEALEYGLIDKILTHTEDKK
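FRET quenching reversal measured ClpP activation: 10 microg/mL B. subtilis ClpP at pH 8 with the FRET-FV decapeptide, read at 430 nm after 320 nm excitation. The 20-min minus 0-min signal was scaled between DMSO/no-enzyme wells and ADEP (5.8 microM final).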
GLP1R ag – activates the human GLP-1 receptor. P43220. HEK293 GLP-1R CRE-luciferase, luminescence, 4-6 h; cells express a hypersensitive GLP-1R form. Potency, µM (highest dose often 45.6 µM), hits mostly activators. 380,000 compounds, 0.007% hits. AID 624172
HEK293 tox – cytotoxicity counter-screen for GLP-1 receptor inverse agonists | HEK293 cAMP-luciferase reporter cells, luminescence, 24 h | Potency, µM (titrated, usually from 38.3 µM), usual class: inhibitors | 410,000 compounds, 0.13% hits | AID 624418;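 note: loss of luciferase light is scored as toxicity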
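Cells in DMEM/10% Nu serum/1% pen-strep, 1536-well format. Pre-incubated 12 h, dosed with 23 nL compound, incubated a further 24 h. Luciferase detection, 12 min at room temp, luminescence.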
D3 antag – blocks the human D3 dopamine receptor; P35462; D3R cells, DiscoveRx beta-arrestin luminescence, antagonist mode; stronger effect = lower value; max response, negative = inhibition, %; 360,000 compounds, 2.5% hits; AID 652054; in the data active = max response below about -50%; inconclusive = no clear call, values can overlap the other calls
Target sequence (P35462 whole entry, looked up): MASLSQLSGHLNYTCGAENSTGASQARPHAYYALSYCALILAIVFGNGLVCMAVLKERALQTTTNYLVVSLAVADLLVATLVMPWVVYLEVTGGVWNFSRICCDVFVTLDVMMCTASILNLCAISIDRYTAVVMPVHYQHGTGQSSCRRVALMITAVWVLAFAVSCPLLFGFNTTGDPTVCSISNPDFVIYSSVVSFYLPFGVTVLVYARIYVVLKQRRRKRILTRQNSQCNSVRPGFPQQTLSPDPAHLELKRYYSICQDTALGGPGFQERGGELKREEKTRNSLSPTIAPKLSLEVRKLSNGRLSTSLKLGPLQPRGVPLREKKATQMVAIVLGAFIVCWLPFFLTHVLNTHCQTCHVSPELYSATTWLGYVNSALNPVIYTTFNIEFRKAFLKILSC
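Cells plated overnight at 1500 cells/well, then exposed to library compounds with dopamine controls for 90 minutes at 37 degrees C. DiscoveRx reagent added for 30–60 minutes at room temperature; luminescence read, quantitative HTS format.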
DRD3 agonist – D3 dopamine receptor (human) agonism | P35462 | D3R DiscoveRx beta-arrestin cells, luminescence, 90 min | max activation, % | 410,000 compounds, 0.58% hits; in the data active = max activation above about 30%
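Agonist mode: compounds and dopamine controls were applied to plated cells for 90 min at 37 degrees C after an overnight attachment at 1500 cells/well. Luminescent read-out followed 30 - 60 minutes at room temperature with DiscoveRx detection reagent.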
GLP1R inv ag – inverse agonists of human GLP-1 receptor | 410,000 compounds, 1.6% hits | HEK293 GLP-1R CRE-luciferase, luminescence, 24 h; GLP-1R form is constitutively active | Potency, µM (highest dose often 38.3 µM), actives largely listed as inhibitors; note: nearly all actives have a fitted effect of over 55% in size
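Constitutively active GLP-1R drives a cAMP-responsive luciferase in stably transfected HEK293 cells; test compounds are added after overnight (12 h) attachment and left 24 hr, and signal loss in luminescence marks inhibition.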
Hits are given with their value; . = inactive; ? = inconclusive; / = no result given. Most compounds without a hit are left out; they make up all but 5.7% or so of the library. Unless noted, calls come from the whole dose curve; as a rule, active = well fitted curve in the direction sought with a large enough effect; inconclusive = small, poorly fitted or top-dose-only effect, or another doubt; inactive = no such curve, though single readings can be large; an effect the other way counts as inactive or inconclusive.

SMILES	ClpP mod	GLP1R ag	HEK293 tox	D3 antag	DRD3 agonist	GLP1R inv ag
CN1CCC(N(C)C(=O)/C=C/c2cn(-c3ccccc3)nc2-c2cccs2)CC1	/	.	?	.	.	5.6µM
Cn1c(Cl)nc2ccccc21	.	.	.	.	.	.
COc1cc(CN2CCC(C(=O)NC(c3ccc(-c4ccccc4)cc3)c3cnccn3)CC2)cc(OC)c1 (stereo unspecified)	.	.	?	-54	.	?
CCc1ccc(NC2=CC(=O)C(=O)c3ccccc32)cc1	.	.	.	.	.	.
COc1cc(C)c(C)cc1S(=O)(=O)N1CCN(Cc2ccc3c(c2)OCO3)CC1	.	.	.	-54.5	.	?
COc1ccc(C(c2nnnn2C2CCCCC2)N2CCN(C/C=C/c3ccccc3)CC2)cc1 (stereo unspecified)	.	.	.	-84	.	.
O=C(Nc1ccc(N2CCN(C(=O)c3ccco3)CC2)c(Cl)c1)c1cc2ccccc2o1	?	.	?	.	36	?
CN(C)CCN1CCN(C(c2cc3ccccc3o2)c2nnnn2C(C)(C)C)CC1 (stereo unspecified)	.	.	.	.	.	.
CCCCn1nnnc1C(c1cccs1)N1CCN(C/C=C/c2ccccc2)CC1 (stereo unspecified)	.	.	.	?	.	?
O=C(COc1ccc2c3c(c(=O)oc2c1)CCC3)N[C@@H](CSCc1ccccc1)C(=O)O	.	.	.	.	.	.
O=C(N[C@@H]1CCC(=O)N(CC[C@H](Sc2ccccc2)c2ccccc2)CC1)OCc1ccccc1	.	.	.	-92	.	?
S=C1SCN(Cc2ccco2)CN1Cc1ccco1	/	.	?	.	.	5.62µM
CC(C)(C)c1ccc(Cn2cnc(-c3ccc([N+](=O)[O-])cc3)c2)cc1	10µM	.	?	.	.	?
Cn1nc(C(=O)N2CCN(c3ccccn3)CC2)c2ccccc2c1=O	.	.	.	.	.	.
COCC(=O)N1CCC2CC1c1c(-c3ccc(C(F)(F)F)cc3)cccc12 (stereo unspecified)	.	.	.	?	.	.
O=C(NCCCN1CCN(c2ccccc2)CC1)c1cc2c(s1)-c1ccccc1OC2	.	/	.	/	.	?
Cc1ccc(-c2nc3c4cnn(-c5cc(Cl)ccc5Cl)c4ncn3n2)cc1	.	/	.	/	.	.
CN(CC(=O)Nc1ccc(S(=O)(=O)N2CCCC2)cc1)Cc1ccc(Cl)cc1Cl	.	?	.	.	.	?
CCO[C@H]1OC(C(=O)NCc2nc3ccccc3[nH]2)=C[C@@H](C)[C@@H]1CCCO	.	.	.	.	.	.
Cc1ccc(S[C@@H](CCN2CC[C@H](C)CCC2=O)c2ccccc2)cc1	.	.	.	.	.	?
CN1CCN(C(=S)c2cn(Cc3ccc(F)cc3)c3ccccc23)CC1	.	.	.	.	.	10µM
Cc1ccc(O)c(CNc2cnc3ccccc3c2)c1	/	.	.	.	.	?
O=C(c1ccccc1)N1CCN(CC#Cc2ccccc2)CC1	.	.	.	.	.	.
COc1cccc(NC(=O)c2ccc3nc(Cc4ccccc4)oc3c2)c1	.	/	?	/	.	10µM
CN(C)C(=O)COc1ccc2ccc(=O)oc2c1	31.6µM	.	.	.	.	.
SMILES	ClpP mod	GLP1R ag	HEK293 tox	D3 antag	DRD3 agonist	GLP1R inv ag
CCN(c1ccccc1)S(=O)(=O)c1cccc(C(=O)NCC(c2ccco2)N2CCCC2)c1 (stereo unspecified)	.	.	.	-58	.	?
CC1(C)CC(=O)C=C(Nc2ccc(OCC(F)(F)C(F)F)cc2)C1	18µM	.	.	.	.	?
COc1cc(NC(=O)C[n+]2ccc(C(=O)c3ccccc3)cc2)cc(OC)c1	.	.	.	-72.1	.	.
COc1cccc(CN2CCC(N(CCc3ccccc3)Cc3ccccc3)CC2)c1OC	.	.	.	-85	.	10µM
COc1ccccc1/C=C/CN1CCC(Oc2ccc(C(=O)N3CCCCC3)cc2)CC1	.	.	?	-104.7	.	?
Cc1cc2ccccc2n1CCNC(=O)C(C)Oc1ccccc1 (stereo unspecified)	.	.	.	-60	.	?
COc1ccc(CNC(=O)c2ccc(-c3ccccc3)cc2)cc1OC	.	.	.	.	.	.
COc1cc(CN2CCC(Cc3ccccc3)CC2)c([N+](=O)[O-])cc1OC	.	.	.	.	.	?
O=C(/C=C/c1cc2c(cc1Br)OCO2)NCc1ccc(F)cc1	?	.	.	.	.	.
CCOc1ccccc1NC(=O)CSc1nc2c(oc3ccccc32)c(=O)n1C(C)C	.	/	.	/	.	.
CCOC1=C2CN(S(=O)(=O)c3ccc(C)cc3)C(c3ccc(C)cc3)CC2N(S(=O)(=O)c2ccc(C)cc2)C(c2ccccc2)C1 (stereo unspecified)	.	/	.	.	.	.
CCCCCCCCCCCCCCCC[N+](C)(C)CC	.	.	.	.	.	11.2µM
C(=C\c1ccccc1)/CN1CCN(C(c2ccccc2)c2nnnn2-c2ccc3c(c2)OCCO3)CC1 (stereo unspecified)	.	.	.	-75	.	?
CN(C)S(=O)(=O)Oc1ccc(Cl)cc1C(=O)Nc1cccc(C(F)(F)F)c1	.	.	.	.	.	.
COc1ccccc1N1CCN(C(c2ccccn2)c2nnnn2C2CCCCC2)CC1 (stereo unspecified)	.	.	.	-66.0	.	.
COc1cc(NC(=O)c2cccc3c(-c4cnn(C)c4)coc23)cc(OC)c1OC	.	.	.	.	.	?
CN(C)c1ccc(/C=N/N2C(=S)SC(C)(C)C2N(O)C(=O)Nc2ccc([N+](=O)[O-])cc2)cc1 (stereo unspecified)	.	.	.	-67	.	?
CCOC(=O)c1cc(OC(=O)c2cc(OC)cc(OC)c2)n(-c2ccccc2)n1	.	.	.	/	.	.
O=[N+]([O-])c1ccc(C(c2sc3nc(-c4ccco4)nn3c2O)N2CCN(c3cccc(Cl)c3)CC2)cc1 (stereo unspecified)	.	/	.	/	.	?
O=C(CN1CCNCC1)NC1CCCCC1	/	.	/	/	.	/
COC(=O)C[C@H]1CC[C@H](NC(=O)Nc2ccccc2OC)[C@@H](CO)O1	.	/	.	.	.	.
CCc1ccc(C(O)c2ncc(-c3ccc(Cl)cc3)[nH]2)cc1 (stereo unspecified)	.	.	.	.	.	.
COc1cc2[nH]c(C)c(-c3ccccc3)c(=O)c2cc1Cl	.	.	.	.	.	.

Screens deposited in PubChem BioAssay by National Center for Advancing Translational Sciences (NCATS).
